The text below walks through data of ChEMBL document CHEMBL4513216, “Probing the Open Global Health Chemical Diversity Library for Multistage-Active Starting Points for Next-Generation Antimalarials” (ACS Infect Dis, 2020).

Out of some 65,000 compounds screened, about 2,100 (3.2%) showed an effect of 50% or more. The median lay at about -52%. This excerpt belongs to a sample that is enriched for strong results.

This assay relates to Plasmodium falciparum. Kind of assay: Screen against P. falciparum Asexual Blood Stage (ABS), at 5uM. It is filed as functional, Dd2. Conditions: tested at 5 uM.
In the case of `CCCn1ncc(CN2C[C@@H]3CCCN3C[C@H]2CCSC)c1C`, the INHIBITION was -62.1%.
Regarding `CN1CCC(NCC2(O)CCCN(Cc3ccccc3F)C2=O)CC1` (stereo not given), the INHIBITION was 7.93%.
Take `CC(C)(C)n1cc(CNc2ccc(CNS(C)(=O)=O)cc2)cn1`: the INHIBITION is listed as -25.8%.
On to `O=C(NC1CCC1)C1=NOC2(CCN(Cc3ccc(F)cc3)C2)C1` (stereo not given), for which the INHIBITION is -11.6%.
The result for `CN(Cc1ccco1)[C@@H]1CN(Cc2cccs2)C[C@@H]2CCCO[C@@H]21` reads 65.3%.
The result for `c1cncc(COCc2nnc3n2CCN(Cc2ccsc2)C3)c1` reads -113%.
As for `CN(C)C(CNCc1nc(-c2ccsc2)no1)c1cccc(F)c1` (stereo not given), the INHIBITION is -31.3%.
As for `COCCNc1ncc(-c2cccc(F)c2)c(-c2nccn2C)n1`, the INHIBITION is -10.2%.
Then `CCc1cnc(C)nc1NCCN1CCC(O)CC1`, with -27.7%; and `CN(C)c1cc2c(nn1)CCN(C(=O)C1Cc3ccccc3O1)C2` (stereo not given), with -78.5%.
The result for `c1cncc(-c2noc(CN3CCOC(Cn4cccn4)C3)n2)c1` (stereo not given) reads 10.9%; that for `CC(NC(=O)N1CCCN(Cc2cccs2)CC1)c1cccnc1` (stereo not given), -63.5%; that for `COCC1CC2(CCN(C(C)=O)CC2)CN1Cc1csc(C)n1` (stereo not given), -7.46%.
As to `Cc1nc(C)n(CC2CCCCN2Cc2nc(-c3ccoc3)no2)n1` (stereo not given), the INHIBITION is on record as -49.9%.
The result for `CN1CCc2nc(C3CCCN(C(=O)CC(C)(C)C)C3)ncc2C1` (stereo not given) reads -102%; that for `O=C(c1cc(-c2ccn(CC3CC3)n2)n2ccccc12)N1CCCO1`, -84.4%; that for `Cc1noc(CN(C)CC2CCN(CCO)CC2)n1`, -64%.
The result for `CCN(C(=O)C1=NN(c2ccccc2)C(=O)CN1)c1ccccc1` reads -66.6%; that for `CN(Cc1cn2c(n1)CN(C1CCOCC1)CC2)Cc1ccco1`, -29.2%.
The result for `Cc1cccc(CN2CCCC3(Cc4ccccc4CNC3=O)C2)n1` (stereo not given) reads -31.3%.
Take `C[C@@H]1CCC[C@H](C)N1CC(=O)N1CCc2[nH]c(-c3ccccc3)nc2C1`: the INHIBITION is -64.1%.
Then `CCNC(=O)[C@@H]1C[C@H](N)CN1c1cc(C(F)(F)F)nc(N(C)C)n1`, with 20.4%; and `CCc1nccn1C1CCCN(C(=O)c2cnn3cccnc23)C1` (stereo not given), with -64%.
Then `CN(C)c1ccc(C(CNS(=O)(=O)c2cccs2)N2CCCC2)cc1` (stereo not given), with 54.2%.
The result for `Cc1ccc(CN2CCc3onc(C(=O)NCCN(C)C)c3C2)o1` reads -43.9%; that for `COCCN(Cc1sccc1C)C(=O)C1CCCN(C(N)=O)C1` (stereo not given), -75.6%.
`Cc1nnc2ccc(N3CCC4(CCOC4)C3)nn12` (stereo not given): the INHIBITION was -37.2%.
Then `Cn1cnc(S(=O)(=O)N2CCCc3cc(F)cc(F)c32)c1Cl`, with -84.8%.
Then `Cc1ccc(CN2CCC3(CCC3NC(=O)c3ccn(C)c3)CC2)s1` (stereo not given), with 55.9%; and `CCn1cc(CNCC(c2ccc(Cl)cc2)n2cccn2)cn1` (stereo not given), with 60.8%.
The result for `CCC1=NN2C(=N)C(=Cc3cccn3-c3ccc(Br)cc3)C(=O)N=C2S1` reads -87.5%; that for `Cc1ccc(CN2CCC3(CC2)C(c2ccccc2)CC(=O)N3C)o1` (stereo not given), 17.1%.
For `CN1CCCCCC1C(=O)N1CCN(c2ccccc2C#N)CC1` (stereo not given), the INHIBITION came out at 60.4%.
Then `OCCC1CN(c2nc(-c3ccncc3)nc3c2CCNCC3)CCO1` (stereo not given), with -97.5%.
Then `Cc1cccc(C)c1NC(=O)c1cccc(CN2CCCC2C)c1` (stereo not given), with 49.8%.
Then `CN(Cc1cccnc1N)Cc1cccc2ncccc12`, with 15.1%; and `CC(=O)N1CCCC(c2cccc(-n3ccnc3)n2)C1` (stereo not given), with -75.7%.
Regarding `NC(=O)Cn1cc(NC(=O)N2CCN(c3ccc(F)cc3)CC2)cn1`, the INHIBITION was determined as -40.9%.
The result for `NC(C(=O)N1CCSc2ccccc2C1)c1ccccc1` (stereo not given) reads 60.9%; that for `c1cc(-c2cnccn2)cc(-c2ccn(CCN3CCCCC3)n2)c1`, 43.8%; that for `O=c1[nH]c(NC2CCCC2)nc2nccc(-c3ccsc3)c12`, 68.5%.
As to `CSc1ccc(CN2C[C@@H]3CC[C@@](O)(c4ccc(C)cn4)[C@@H]3C2)cc1`, the INHIBITION amounted to 57.5%.
The result for `CN(Cc1ccco1)[C@@H]1CN(CC2CCOCC2)[C@@H]2CCCO[C@H]12` reads -0.241%.
Regarding `O=c1oc(-c2cccs2)nn1CC(O)c1ccc2c(c1)CCC2` (stereo not given), the INHIBITION was -20%.
With `Cc1cccc(C(=O)N2CC[C@@H]3[C@H]2CCC(=O)N3c2ccccc2)n1`, the INHIBITION is -87%.
For `CCOc1ccc(CNC(C)c2cccc(S(=O)(=O)NC)c2)cc1` (stereo not given), the INHIBITION was found to be 47.6%.
Turning to `Cc1cc(F)ccc1-c1ccccc1CC1CNCCNC1=O` (stereo not given), the INHIBITION was 49.3%.
Then `Cc1csc(CNCC(C)c2nc3ccccc3o2)n1` (stereo not given), with -27.8%.
The result for `Clc1cccc(C[C@@H]2NCCC[C@@H]2Nc2ccccc2)c1` reads 88.7%; that for `CN(C)CCN1CCCC12CCN(C(=O)c1ccco1)CC2`, 33.9%.
Then `COc1cc(-c2cc(NC3CCCC3)nc3[nH]ccc23)nc(N)n1`, with 62.5%.
As for `CN(C)c1nc(N)nc(CN2CCCC(c3ccccc3)CC2)n1` (stereo not given), the INHIBITION is listed as 54%.
The result for `CC1CCN(CCCNS(=O)(=O)Cc2ccccc2F)CC1` reads 28.5%; that for `O=C([C@@H]1Cc2[nH]cnc2CN1C(=O)NC1CCCCC1)N1CCCC1`, -56.1%; that for `Cn1ccc(C(=O)NC2CCC23CCN(Cc2ccc(F)cc2)CC3)c1` (stereo not given), 39.9%.
Take `CN1[C@@H](C(=O)NCC2CC2)C[C@@H]2CN(Cc3ccco3)C[C@@H]21`: the INHIBITION is given as -99%.
Then `CCn1cc(-c2cc(-c3cc(CC(=O)O)cs3)nc(N)c2C#N)c(C)n1`, with -125%; and `CN(Cc1ccco1)C[C@@H]1OC[C@H]2CN(Cc3nccs3)CC[C@H]21`, with -48.2%.
The result for `COc1ccc(OCC2CCCN(Cc3ccncc3)C2)cc1` (stereo not given) reads 4.05%.
The result for `CCCc1nc2c(c(C)c(C)n2Cc2cccnc2)c(N)c1CC` reads 65%; that for `CC(=O)NCCCNCc1ccc(Cl)c2cccnc12`, -36.6%; that for `Cc1noc(C)c1C(=O)NCC1CCCCN1Cc1ccccc1` (stereo not given), -3.72%.
Turning to `Cc1ccc(CN2C[C@@H]3CN(CC4CCOCC4)CCO[C@@H]3C2)s1`, the INHIBITION is -95.1%.
The result for `Cc1ccc(C)c(OCc2nnc(SCC3CCCN(C)C3)o2)c1` (stereo not given) reads 60.3%.
The result for `CC(OCC1CC1)C(=O)Nc1ncn(CC(=O)N2CCCCCC2)n1` (stereo not given) reads 36.5%; that for `CC(C)Cc1ncc2c(n1)CN(c1cc(NCCO)nc(N)n1)C2`, -42.2%; that for `COc1cccc(C2CCCN2CCCNS(C)(=O)=O)c1` (stereo not given), -0.589%.
In the case of `COc1ccc(C[C@H]2CN(Cc3ccoc3)CC[C@@H]2OC)cc1`, the INHIBITION was 64.8%.
Take `Cc1cccc(CN2CCC3(CCCN(C(=O)N(C)C)C3)C2=O)n1` (stereo not given): the INHIBITION was -86.4%.
Then `CN(C)CC1CSCCCN1C(=O)c1ccc(-n2cccc2)cc1` (stereo not given), with 63%; and `CNC(=O)C1CCN(C(=O)CCn2cccn2)CC1`, with -104%.
For the molecule `CCOC(=O)N1CCCC2(CCN(Cc3ccccc3C#N)C2)C1` (stereo not given), the INHIBITION is listed as -71.9%.
Then `O=C(NCC1(O)CCOCC1)c1ccc(F)cc1`, with -171%.
`CC1N(C)C(=O)COC12CCN(Cc1ccsc1)CC2` (stereo not given): the INHIBITION is listed as -52.9%.
The result for `COc1ccc(C[C@H]2CN(c3nnc(C)s3)CC[C@H]2OC)cc1` reads -2.98%; that for `COc1cc(CCC(=O)NCC2CCCN2C)ccc1OCC(F)(F)F` (stereo not given), 43.4%; that for `Cc1nn(C)cc1CN1CCC(C2Nc3ccccc3S(=O)(=O)N2)CC1` (stereo not given), -123%.
The result for `N#Cc1cccc(C(=O)N2CCCC(O)(CO)CC2)c1` (stereo not given) reads -41.3%; that for `c1cc(-c2cnccn2)cc(-c2ccn(CCN3CCCC3)n2)c1`, 69.1%; that for `CC(Cn1cccn1)NCc1ccc(OCc2ccncc2)cc1` (stereo not given), -96.3%.
Then `CCc1c(C)sc2c1c(N)nc(=O)n2CCN(C)C`, with 17.4%; and `CCOCC(=O)N1C[C@@H]2CC[C@H](Oc3ccccc3)[C@@H]2C1`, with -68.1%.
On to `CC(CN1CCOCC1)n1cncc1-c1cnn(Cc2ccccc2)c1` (stereo not given), for which the INHIBITION was -46.1%.
Consider `Cc1noc(CS(=O)(=O)C(C)C(=O)N(C)c2ccccc2)n1` (stereo not given), for which the INHIBITION was determined as -10%.
`Cc1cccc(C2(C(=O)NCC3CN(C)CCO3)CC2)c1` (stereo not given): the INHIBITION was 0.579%.
Consider `COCC(=O)N(C)Cc1nc(N2CCCC2)ncc1-c1ccncc1`, for which the INHIBITION came out at -9.28%.
Then `Cc1nn(C)cc1S(=O)(=O)NCC(c1ccccc1)N1CCCCCC1` (stereo not given), with 12.9%; and `Cc1cnn(CC2CN(Cc3cccc(OC(C)C)c3)CCO2)c1` (stereo not given), with 35.5%.
The result for `Cc1cccc(CN2C(=O)CC[C@@H]3[C@H]2CCN3Cc2ccc(F)cc2)n1` reads -111%; that for `COc1ccc(F)c(CN(CCCn2ccnc2)Cc2ccc(C)s2)c1`, 39.5%; that for `COc1ccccc1C(NCc1ccc(SC)cc1)c1nccn1C` (stereo not given), 69.7%.
Then `CN1C(=O)CC(c2ccccc2)C12CCN(CC1CC1)CC2` (stereo not given), with 16.7%; and `COCCN1CCC2(CC1)CC(NC(=O)COC)c1ccccc1O2` (stereo not given), with -38.3%; and `CCn1cc2c(n1)CN(Cc1sccc1C)CC2COCC1CC1` (stereo not given), with -6.58%.
As for `CN(C)Cc1cn(CC2CCCN(c3nccc4occc34)C2)nn1` (stereo not given), the INHIBITION was 60.5%.
Then `Cc1ccc(CN(CCCO)Cc2nc3ccccc3[nH]2)s1`, with -76.9%; and `Cc1nc(N2CCCC2)nc2c1CN(C(C)C)CC2`, with -36.3%; and `COCCN1CCc2cc(C(=O)NC(C)C)c(NCC3CC3)nc2CC1`, with 33.6%.
Then `O=C1NC(c2ccccc2)=N[C@@]12CC[C@@H]1CN(Cc3ccoc3)C[C@@H]12`, with 59.6%.
The result for `COc1cccc(F)c1CN1CCC(c2nc(C)cc(C)n2)C1` (stereo not given) reads 23.3%.
For the molecule `CN(C)CCNCC1(O)CCCN(Cc2cccc(F)c2F)C1=O` (stereo not given), the INHIBITION is on record as -65.2%.
Then `Cc1cc(C)n(CCCNc2ncnc3c2NC(=O)CN3)n1`, with -40.1%.
On to `COc1cc(C(=O)N2CC3(CCNCC3)c3cc(Cl)ccc32)ccn1`, for which the INHIBITION amounted to 65.4%.
Then `CC(=O)NCC(=O)N1Cc2nccn2CC(COc2cccnc2)C1` (stereo not given), with -98.1%; and `CN(C)C(=O)C1CCC2(CCN(Cc3ccc4ccccc4n3)CC2)O1` (stereo not given), with -19%.
